In PubChem BioAssay (Tox21):
A number with no mark means an inactive call. Records with an inconclusive call do not appear. A call without a number means that no potency is given here. Active and inactive are the calls of the source. Unless noted, calls follow the shape of the dose curve; as a rule, active = well fitted curve in the direction sought with a large enough effect in the repeat runs; inconclusive = weak or mixed curves; inactive = no such curve, though single readings can be large; an effect the other way counts as inactive or inconclusive.

Columns and labels:
[1] = qHTS assay to identify small molecule antagonists of the estrogen related receptor (ERR) signaling pathway from Tox21 library - cell viability counter screen (AID 1224834); also: nearly all actives have a fitted effect of over 30% in size
Outline: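 Counter screen run in ERR cells (2,000 cells/well): cells pre-incubated 6 h, then treated with compounds for 17.5 h at 37 C. Fluorescence was read 30 min after CellTiter-Fluor addition.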

[2] = molecular target: Luciferin 4-monooxygenase (Photinus pyralis) (UniProt P08659); experiment: qHTS assay to identify small molecule inhibitors of firefly luciferase (AID 1224835); also: nearly all actives have a fitted effect of over 25% in size; also: potency is read from the fitted curve at half-maximal effect
Chain of Luciferin 4-monooxygenase (Photinus pyralis) (P08659 whole entry, looked up): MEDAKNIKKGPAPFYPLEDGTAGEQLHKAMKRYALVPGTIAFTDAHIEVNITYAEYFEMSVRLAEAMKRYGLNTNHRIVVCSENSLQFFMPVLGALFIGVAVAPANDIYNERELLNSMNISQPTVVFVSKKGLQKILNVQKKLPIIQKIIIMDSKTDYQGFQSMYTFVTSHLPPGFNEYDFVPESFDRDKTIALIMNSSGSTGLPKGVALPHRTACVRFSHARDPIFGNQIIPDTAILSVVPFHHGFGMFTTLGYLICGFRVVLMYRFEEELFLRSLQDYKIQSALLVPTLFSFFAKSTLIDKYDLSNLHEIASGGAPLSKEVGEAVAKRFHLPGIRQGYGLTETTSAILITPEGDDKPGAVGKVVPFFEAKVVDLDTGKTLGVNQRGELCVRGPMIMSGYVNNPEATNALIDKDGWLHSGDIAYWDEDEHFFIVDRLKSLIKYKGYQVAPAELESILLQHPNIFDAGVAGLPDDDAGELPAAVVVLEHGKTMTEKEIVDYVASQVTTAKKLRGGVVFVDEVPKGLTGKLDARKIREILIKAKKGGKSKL
Outline: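 Biochemical qHTS: compounds run as interplate titrations against purified firefly enzyme, with D-luciferin and ATP each at its KM concentration. Light output recorded by CCD imaging.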

[3] = qHTS assay to identify small molecule agonists of the constitutive androstane receptor (CAR) signaling pathway - cell viability counter screen (AID 1224836); also: nearly all actives have a fitted effect of over 45% in size
Outline: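 23 h treatment, 37 C, 5% CO2. Cell line: HepG2 stably expressing hCAR with a CYP2B6-2.2kb construct. Co-treatment: PK11195, 0.75 uM final. Read-out: CellTiter-Fluor fluorescence intensity.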

[4] = qHTS assay to identify small molecule antagonists of the constitutive androstane receptor (CAR) signaling pathway - cell viability counter screen (AID 1224837); also: nearly all actives have a fitted effect of over 45% in size
Outline: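 CITCO at 50 nM final was added alongside compounds (15 concentrations) to double-stable hCAR/CYP2B6-2.2kb HepG2 cells. Following 23 hr at 37 C, cell viability was quantified by CellTiter-Fluor fluorescence intensity.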

[5] = molecular target: Nuclear receptor subfamily 1 group I member 3 (Homo sapiens) (UniProt Q14994); experiment: qHTS assay to identify small molecule antagonists of the constitutive androstane receptor (CAR) signaling pathway (AID 1224838); also: nearly all actives have a fitted effect of over 40% in size
Chain of Nuclear receptor subfamily 1 group I member 3 (Homo sapiens) (Q14994 whole entry, looked up): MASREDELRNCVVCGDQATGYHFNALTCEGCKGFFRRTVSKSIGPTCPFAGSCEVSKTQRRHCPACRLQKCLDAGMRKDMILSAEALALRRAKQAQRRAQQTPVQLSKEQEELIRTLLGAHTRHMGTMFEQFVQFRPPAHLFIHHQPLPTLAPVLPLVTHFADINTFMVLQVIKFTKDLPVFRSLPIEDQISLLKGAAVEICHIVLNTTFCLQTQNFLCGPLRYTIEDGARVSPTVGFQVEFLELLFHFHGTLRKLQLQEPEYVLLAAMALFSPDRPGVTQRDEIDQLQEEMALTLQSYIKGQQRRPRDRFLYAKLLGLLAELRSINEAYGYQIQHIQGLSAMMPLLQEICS
Outline: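 Inhibition of CITCO-driven (50 nM final) CYP2B6 reporter expression is measured in HepG2 cells stably carrying hCAR. Fifteen compound concentrations are applied for 24 h at 37 C, followed by luciferase luminescence.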

[6] = molecular target: Nuclear receptor subfamily 1 group I member 3 (Homo sapiens) (UniProt Q14994); experiment: qHTS assay to identify small molecule agonists of the constitutive androstane receptor (CAR) signaling pathway (AID 1224839); also: nearly all actives have a fitted effect of over 15% in size; also: potency is read from the fitted curve at half-maximal effect
Outline: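 Compounds tested at 15 concentrations on HepG2 cells stably harbouring hCAR and CYP2B6-2.2kb reporter constructs, co-treated with PK11195 (0.75 uM final), 24 h at 37 C; luminescent reporter signal quantified.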

[7] = qHTS assay to identify small molecule antagonists of the estrogen related receptor signaling pathway with the pleiotropic PPARgamma coactivator (PGC) from Tox21 10K library (AID 1224841; call rule not given here; also: actives are mostly falling curves and most rising ones were filed inactive; nearly all actives have a fitted effect of over 50% in size)
Outline: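 One-Glo luminescence, measured after half an hour at room temperature, quantified reporter output of PGC/ERR cells. These had been plated at 2,000 per well, incubated 6 h, dosed with compounds in DMSO, then kept 18 h at 37 C.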

[8] = qHTS assay to identify small molecule agonists of the estrogen related receptor signaling pathway with the pleiotropic PPARgamma coactivator (PGC) from Tox21 10K library (AID 1224842); also: nearly all actives have a fitted effect of over 15% in size; also: potency is read from the fitted curve at half-maximal effect
Outline: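 PGC/ERR reporter cell line, 2,000 cells per well, incubated 6 h at 37 C before 23 nL compound in DMSO was added. After 18 h at 37 C, One-Glo luminescence read following 30 min at room temperature.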

[9] = molecular target: Thyrotropin receptor (Homo sapiens) (UniProt P16473); experiment: qHTS assay to identify small molecule agonists of the thyroid stimulating hormone receptor (TSHR) signaling pathway (AID 1224843; calls by dose curve; also: nearly all actives have a fitted effect of over 45% in size)
Chain of Thyrotropin receptor (Homo sapiens) (P16473 whole entry, looked up): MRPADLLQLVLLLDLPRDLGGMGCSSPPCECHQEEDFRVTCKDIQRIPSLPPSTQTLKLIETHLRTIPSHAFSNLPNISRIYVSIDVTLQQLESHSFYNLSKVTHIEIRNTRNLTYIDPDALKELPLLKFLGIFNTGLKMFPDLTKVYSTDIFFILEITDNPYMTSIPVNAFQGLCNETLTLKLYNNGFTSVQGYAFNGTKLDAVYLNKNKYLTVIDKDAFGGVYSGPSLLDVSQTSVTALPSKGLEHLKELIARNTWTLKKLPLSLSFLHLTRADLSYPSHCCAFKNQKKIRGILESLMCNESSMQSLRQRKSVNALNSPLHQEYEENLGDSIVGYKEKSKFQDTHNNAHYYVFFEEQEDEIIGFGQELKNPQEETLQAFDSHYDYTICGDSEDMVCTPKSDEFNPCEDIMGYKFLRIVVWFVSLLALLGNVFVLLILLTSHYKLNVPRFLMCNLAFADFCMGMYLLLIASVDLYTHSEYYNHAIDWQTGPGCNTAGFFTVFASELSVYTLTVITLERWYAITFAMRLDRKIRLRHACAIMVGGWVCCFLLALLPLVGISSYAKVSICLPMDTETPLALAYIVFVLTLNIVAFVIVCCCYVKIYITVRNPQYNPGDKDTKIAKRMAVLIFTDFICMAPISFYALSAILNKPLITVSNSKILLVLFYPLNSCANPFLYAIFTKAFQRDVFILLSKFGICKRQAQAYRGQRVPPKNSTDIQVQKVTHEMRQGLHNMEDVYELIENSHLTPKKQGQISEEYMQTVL
Outline: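 HEK293/TSHR, 800 cells/well; cpd 30 min RT; add cAMP-d2 + anti-cAMP-cryptate, 1 h RT; fluorescence read on plate reader. 15-pt titration, n=3.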

[10] = qHTS assay to identify small molecule agonists of the hypoxia (HIF-1) signaling pathway - cell viability counter screen (AID 1224844; calls by dose curve; also: nearly all actives have a fitted effect of over 50% in size)
Outline: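 In this counter screen, HRE-bla ME-180 cell viability after 17 hrs of compound exposure at 37C was read by CellTiter-Glo luminescence, multiplexed with the beta-lactamase reporter measurement.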

[11] = qHTS assay to identify small molecule agonists of H2AX (AID 1224845; active = well fitted activation curve with a large enough effect in the signal ratio in the repeat runs, not every such curve was filed as active; the % refers to the signal ratio)
Outline: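 Wild-type CHO-K1 cells, plated overnight, exposed 3hr at 37C to 15 concentrations (0.76% DMSO final). Lysed, then HTRF anti-pH2AX (S139) cryptate and anti-H2AX-d2 antibodies, 24 hr room temperature; 665/620 nm emission read.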

[12] = qHTS assay to identify small molecule antagonists of the estrogen related receptor (ERR) signaling pathway from Tox21 library (AID 1224848); also: nearly all actives have a fitted effect of over 50% in size
Outline: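 Compounds dissolved in DMSO are pin-transferred onto ERR reporter cells (2,000 per well) that have settled for 6 h at 37 C. Plates then incubate 18 h at 37 C before ONE-Glo luciferase reagent and a luminescence read 30 min later.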

[13] = qHTS assay to identify small molecule agonists of the estrogen related receptor (ERR) signaling pathway from Tox21 library (AID 1224849; calls by dose curve; also: nearly all actives have a fitted effect of over 15% in size); details: ERR reporter cell line, ONE-Glo luciferase, 18 h; at 92.4 µM (top of the series) unless noted
Outline: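 Luciferase activity in ERR pathway reporter cells served as the agonist readout; exposure lasted 18 h at 37 C, with ONE-Glo detection after 30 min at room temperature.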

[14] = qHTS RealTime-Glo MT Cell Viability Assay in HepG2 cells - 24 hour (AID 1224867); also: nearly all actives have a fitted effect of over 50% in size
Outline: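 Compound treatment began 5 h after plating HepG2 cells (600/well) with NanoLuc luciferase and prosubstrate. Plates stayed at 37 C for 40 h; luminescence was captured at six time points, 0 h through 40 h.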

[15] = qHTS RealTime-Glo MT Cell Viability Assay in HEK293 cells - 32 hour (AID 1224868)
Outline: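 Quantitative high-throughput screen of the Tox21 10K library in HEK293: cells and RealTime-Glo reagents plated together, compound added at 5 h, luminescence monitored through 40 h at 37 C.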

[16] = A CellTox Green Cytotoxicity Assay to monitor cytotoxicity in HEK293 cells - 0 hour (AID 1224869); also: nearly all actives have a fitted effect of over 50% in size
Outline: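 Real-time, in one plate: 600 HEK293 cells/well with dead-cell DNA dye, pinned compound after 5 h, 37 C incubation over 40 h; viable cells give no appreciable fluorescence.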

[17] = qHTS RealTime-Glo MT Cell Viability Assay in HepG2 cells - 40 hour (AID 1224870); also: nearly all actives have a fitted effect of over 50% in size; also: potency is read from the fitted curve at half-maximal effect
Outline: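 HepG2 cells (600/well) mixed with RealTime-Glo MT reagent, settled 5 h at 37 C/5% CO2 before compound addition. Nonlytic NanoLuc luminescence from viable-cell prosubstrate reduction read repeatedly during 40 h treatment at 37 C.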

[18] = qHTS assay to identify small molecule agonists of the hypoxia (HIF-1) signaling pathway (AID 1224846; active = well fitted activation curve with a large enough effect in the signal ratio in the repeat runs, not every such curve was filed as active; the % refers to the signal ratio)
Outline: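 ME-180 HRE-bla reporter cells; compounds in DMSO, 17 h at 37C; read-out beta-lactamase via CCF4-AM FRET.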

[19] = qHTS assay to identify small molecule agonists of H2AX - cell viability counter screen (AID 1224847; calls by dose curve; also: top concentration of the series differs between compounds; nearly all actives have a fitted effect of over 30% in size)
Outline: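 Compounds tested at 15 concentrations were incubated 3 hr at 37C with wild-type CHO-K1 cells; cellular ATP-based luminescence (CellTiter-Glo) indicated viability.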

[20] = qHTS assay to identify small molecule antagonists of the estrogen related receptor signaling pathway with the pleiotropic PPARgamma coactivator (PGC) from Tox21 10K library - cell viability counter screen (AID 1224840; active = well fitted cell-killing curve with a large enough effect in the repeat runs, not every such curve was filed as active; also: nearly all actives have a fitted effect of over 40% in size)
Outline: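 Readout: fluorescence intensity from CellTiter-Fluor after 30 min at 37 C/5% CO2. Preceded by 17.5 h treatment of PGC/ERR cells with DMSO-dissolved compounds, added 6 h post-seeding.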

| SMILES | Potency [1] | Potency [2] | outcome [3] | outcome [4] | Potency [5] | Potency [6] | Potency [7] | Potency [8] | outcome [9] | Potency [10] | outcome [11] | Potency [12] | activity change, positive = activation [13] | outcome [14] | Potency [15] | Potency [16] | Potency [17] | outcome [18] | Potency [19] | outcome [20] |
| --- | --- | --- | --- | --- | --- | --- | --- | --- | --- | --- | --- | --- | --- | --- | --- | --- | --- | --- | --- | --- |
| Cc1nc(-c2ccc(OCC(C)C)c(C#N)c2)sc1C(=O)O | inactive | 309 nM (active) | inactive | inactive | inactive | 75 nM (active) | inactive | 668 nM (active) | inactive | inactive | inactive | inactive | 18.5% [at 42.5 µM] (active) | inactive | inactive | inactive | inactive |  |  |  |
| O=S(=O)(O)c1ccccc1O | inactive | inactive | inactive | inactive | inactive | inactive | inactive | inactive | inactive | inactive | inactive | inactive | -0.0376% | inactive | inactive | inactive | inactive | inactive | inactive |  |
| C=CCOCC(O)CS(=O)(=O)O (stereo not given) | inactive | inactive | inactive | inactive | inactive | inactive |  |  | inactive | inactive | inactive |  |  | inactive | inactive | inactive | inactive |  | inactive |  |
| C=CC(=O)N1CCOCC1 | inactive | inactive | inactive | inactive | inactive |  | inactive | inactive | inactive | inactive |  | inactive | 4.07% | inactive | inactive | inactive |  | inactive | inactive | inactive |
| OCCCCCCO | inactive | inactive | inactive | inactive | inactive | inactive |  |  |  | inactive | inactive |  |  | inactive | inactive | inactive | inactive | inactive | inactive | inactive |
| CCCCCCC(=O)OCC | inactive | inactive | inactive | inactive | inactive | inactive | inactive | inactive | inactive | inactive | inactive | inactive | 6.4% | inactive | inactive | inactive | inactive |  | inactive |  |
| CC12CCC(CC1=O)C2(C)C (stereo not given) | inactive | inactive | inactive | inactive | inactive | inactive | inactive | inactive | inactive | inactive | inactive | inactive | 2.86% | inactive | inactive | inactive | inactive | inactive | inactive |  |
| COCc1ccc(COC)cc1 | inactive | inactive | inactive | inactive | inactive | inactive |  |  |  | inactive | inactive |  |  | inactive | inactive | inactive | inactive | inactive | inactive | inactive |
| OC1OC[C@@H](O)[C@H](O)[C@H]1O (stereo not given in full) | inactive | inactive | inactive | inactive | inactive | inactive |  |  |  |  | inactive |  |  | inactive | inactive | inactive |  | inactive |  |  |
| CCCCCCCCCCCCI | inactive | 56700 nM (active) | inactive | inactive |  | inactive |  |  |  |  | inactive |  |  |  | inactive | inactive | 22000 nM (active) | inactive | inactive | inactive |
| O=Cc1ccccc1[N+](=O)[O-] | inactive | inactive | inactive | inactive |  |  | inactive | inactive | inactive | inactive | inactive | inactive | 2.11% | inactive | inactive | inactive | inactive | inactive |  | inactive |
| CC(C)c1ccc2oc3nc(N)c(C(=O)O)cc3c(=O)c2c1 | inactive | 275 nM (active) | inactive | inactive |  | 841 nM (active) | inactive | 1330 nM (active) | inactive | inactive |  | inactive | 105% [at 42.5 µM] (active) |  | inactive | inactive | inactive | inactive | inactive |  |
